This passage reports binding signal results from article PMC11006913.

Where a chain is given by its changes, count along the chain named.

What all share (test): PBM; 200 nM protein, PBS
Holding throughout (conditions): dsDNA, one strand shown

Experiment [1] deals with HOXB9 (Homo sapiens, UniProt P17482 171-250, T197M).
Experiment [2] has as its target T1, VENTX (Homo sapiens, UniProt O95231 78-163).
T1 sequence: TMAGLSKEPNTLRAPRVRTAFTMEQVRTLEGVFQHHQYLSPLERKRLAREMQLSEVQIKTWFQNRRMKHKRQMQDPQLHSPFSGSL

Experiment [3] addresses T2, PAX4 (Homo sapiens, UniProt O43316 9-242, R200K).
T2 sequence: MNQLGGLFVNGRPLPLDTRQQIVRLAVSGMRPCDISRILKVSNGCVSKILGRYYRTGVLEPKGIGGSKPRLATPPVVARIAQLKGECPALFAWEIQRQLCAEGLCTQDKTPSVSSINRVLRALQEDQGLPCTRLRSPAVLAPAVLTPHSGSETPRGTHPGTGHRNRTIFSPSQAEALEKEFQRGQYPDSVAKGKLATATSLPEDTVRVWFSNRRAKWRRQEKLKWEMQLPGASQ

The target in experiment [4] is T3, VENTX (Homo sapiens, UniProt O95231 78-163, Y115F).
T3 sequence: T1 sequence with Y38F

For experiment [5], the target named is T4, PAX4 (Homo sapiens, UniProt O43316 9-242).
T4 sequence: T2 sequence with K192R

For experiment [6], the target named is T5, PAX4 (Homo sapiens, UniProt O43316 9-242, R200Q).
T5 sequence: T2 sequence with K192Q

The target of experiment [7] is T6, PAX4 (Homo sapiens, UniProt O43316 9-242, F177V).
T6 sequence: T2 sequence with F169V, K192R

Experiment [8] has as its target T7, PAX4 (Homo sapiens, UniProt O43316 9-242, F177Y).
T7 sequence: T2 sequence with F169Y, K192R

In experiment [9] the target is VAX1 (Homo sapiens, UniProt Q5SQQ9 86-172).
In experiment [10] the target is T8, PAX4 (Homo sapiens, UniProt O43316 9-242, R227W).
T8 sequence: T2 sequence with K192R, R219W

The target in experiment [11] is HOXA2 (Homo sapiens, UniProt O43364 129-215, Y150S).
In experiment [12] the target is HOXA2 (Homo sapiens, UniProt O43364 129-215).
Experiment [13] addresses HOXC9 (Homo sapiens, UniProt P31274 178-260, K195R).
Experiment [14] deals with HOXB9 (Homo sapiens, UniProt P17482 171-250).
The target of experiment [15] is HOXC9 (Homo sapiens, UniProt P31274 178-260, R193K).
Experiment [16] addresses HOXC10 (Homo sapiens, UniProt Q9NYD6 254-340, K271E).
Experiment [17] concerns the target HOXB9 (Homo sapiens, UniProt P17482 171-250, R186Q).
Experiment [18] deals with HOXC9 (Homo sapiens, UniProt P31274 178-260, R222W).
Chain of HOXC9 (Homo sapiens, UniProt P31274 178-260, R222W) (P31274 178-260 R222W): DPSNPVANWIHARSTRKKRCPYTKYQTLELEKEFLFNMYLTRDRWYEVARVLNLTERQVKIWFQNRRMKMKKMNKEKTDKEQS

Chain of HOXC9 (Homo sapiens, UniProt P31274 178-260, K195R) (P31274 178-260 K195R): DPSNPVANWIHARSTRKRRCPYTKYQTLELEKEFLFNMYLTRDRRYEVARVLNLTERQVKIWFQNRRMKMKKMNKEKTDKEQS
Chain of VAX1 (Q5SQQ9 86-172): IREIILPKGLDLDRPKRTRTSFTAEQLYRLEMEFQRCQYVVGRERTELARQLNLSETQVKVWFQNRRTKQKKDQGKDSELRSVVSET
Chain of HOXB9 (Homo sapiens, UniProt P17482 171-250, R186Q) (P17482 171-250 R186Q): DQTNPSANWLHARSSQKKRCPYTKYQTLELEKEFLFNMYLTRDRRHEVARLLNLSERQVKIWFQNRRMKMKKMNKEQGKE
Chain of HOXC9 (Homo sapiens, UniProt P31274 178-260, R193K) (P31274 178-260 R193K): as the sequence (P31274 178-260 R222W) above, with R16K, W45R counted along it
Chain of HOXB9 (Homo sapiens, UniProt P17482 171-250, T197M) (P17482 171-250 T197M): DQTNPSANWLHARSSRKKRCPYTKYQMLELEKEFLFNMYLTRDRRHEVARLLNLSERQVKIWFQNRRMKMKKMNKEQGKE
Chain of HOXB9 (Homo sapiens, UniProt P17482 171-250) (P17482 171-250): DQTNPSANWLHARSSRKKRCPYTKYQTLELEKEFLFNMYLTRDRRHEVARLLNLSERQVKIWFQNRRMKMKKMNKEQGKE
Chain of HOXA2 (Homo sapiens, UniProt O43364 129-215, Y150S) (O43364 129-215 Y150S): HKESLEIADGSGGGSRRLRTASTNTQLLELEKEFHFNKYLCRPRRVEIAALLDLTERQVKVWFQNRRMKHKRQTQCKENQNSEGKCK
Chain of HOXA2 (Homo sapiens, UniProt O43364 129-215) (O43364 129-215): as the sequence (O43364 129-215 Y150S) above, with S22Y counted along it
Chain of HOXC10 (Q9NYD6 254-340 K271E): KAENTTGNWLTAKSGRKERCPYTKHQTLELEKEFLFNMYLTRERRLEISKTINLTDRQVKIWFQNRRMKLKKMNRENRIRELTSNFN

As for AATTAACA, the binding signal was 9.97 upbm affinity estimate (log intensity, higher = more binding, comparable within an allelic series) in experiment [1]; 12.4 upbm affinity estimate (log intensity, higher = more binding, comparable within an allelic series) in experiment [2]; 11.8 upbm affinity estimate (log intensity, higher = more binding, comparable within an allelic series) in experiment [3]; 11.7 upbm affinity estimate (log intensity, higher = more binding, comparable within an allelic series) in experiment [4]; 12.5 upbm affinity estimate (log intensity, higher = more binding, comparable within an allelic series) in experiment [5]; 12.2 upbm affinity estimate (log intensity, higher = more binding, comparable within an allelic series) in [6]. The binding signal is 10.8 upbm affinity estimate (log intensity, higher = more binding, comparable within an allelic series) in experiment [7]; 11.2 upbm affinity estimate (log intensity, higher = more binding, comparable within an allelic series) in [8]; 12.9 upbm affinity estimate (log intensity, higher = more binding, comparable within an allelic series) in [9]; 11.2 upbm affinity estimate (log intensity, higher = more binding, comparable within an allelic series) in experiment [10]; 11 upbm affinity estimate (log intensity, higher = more binding, comparable within an allelic series) in experiment [11]; 12.2 upbm affinity estimate (log intensity, higher = more binding, comparable within an allelic series) in experiment [12].

As to CAATTAAA, the binding signal in experiment [1] is 10.2 upbm affinity estimate (log intensity, higher = more binding, comparable within an allelic series); in experiment [13], 12.9 upbm affinity estimate (log intensity, higher = more binding, comparable within an allelic series); in experiment [2], 12.3 upbm affinity estimate (log intensity, higher = more binding, comparable within an allelic series); in [4], 11.4 upbm affinity estimate (log intensity, higher = more binding, comparable within an allelic series); in experiment [14], 12.3 upbm affinity estimate (log intensity, higher = more binding, comparable within an allelic series); in experiment [15], 12.8 upbm affinity estimate (log intensity, higher = more binding, comparable within an allelic series). Moreover, the binding signal is 12.3 upbm affinity estimate (log intensity, higher = more binding, comparable within an allelic series) in [16]; 12.8 upbm affinity estimate (log intensity, higher = more binding, comparable within an allelic series) in [9]; 12 upbm affinity estimate (log intensity, higher = more binding, comparable within an allelic series) in [17]; 11.3 upbm affinity estimate (log intensity, higher = more binding, comparable within an allelic series) in experiment [18].

For the sequence AAATTAAT, the binding signal in experiment [1] was 10.1 upbm affinity estimate (log intensity, higher = more binding, comparable within an allelic series); in [13], 12.6 upbm affinity estimate (log intensity, higher = more binding, comparable within an allelic series); in [3] it was 11.9 upbm affinity estimate (log intensity, higher = more binding, comparable within an allelic series); in experiment [5], 12.4 upbm affinity estimate (log intensity, higher = more binding, comparable within an allelic series); in experiment [14], 11.8 upbm affinity estimate (log intensity, higher = more binding, comparable within an allelic series); in experiment [6], 12.4 upbm affinity estimate (log intensity, higher = more binding, comparable within an allelic series). Moreover, the binding signal in experiment [15] was 12.5 upbm affinity estimate (log intensity, higher = more binding, comparable within an allelic series); in experiment [7] it was 10.7 upbm affinity estimate (log intensity, higher = more binding, comparable within an allelic series); in experiment [8], 11.2 upbm affinity estimate (log intensity, higher = more binding, comparable within an allelic series); in experiment [9], 12.7 upbm affinity estimate (log intensity, higher = more binding, comparable within an allelic series); in [17], 11.5 upbm affinity estimate (log intensity, higher = more binding, comparable within an allelic series); in [10] it was 11.1 upbm affinity estimate (log intensity, higher = more binding, comparable within an allelic series).

On to TATTAGAA, for which the binding signal is 11 upbm affinity estimate (log intensity, higher = more binding, comparable within an allelic series) in experiment [3]; 11.3 upbm affinity estimate (log intensity, higher = more binding, comparable within an allelic series) in experiment [5]; 11 upbm affinity estimate (log intensity, higher = more binding, comparable within an allelic series) in experiment [6]; 10.3 upbm affinity estimate (log intensity, higher = more binding, comparable within an allelic series) in [7].

Take ATTAATAG: the binding signal is 10.1 upbm affinity estimate (log intensity, higher = more binding, comparable within an allelic series) in [1]; 12.7 upbm affinity estimate (log intensity, higher = more binding, comparable within an allelic series) in experiment [13]; 11.9 upbm affinity estimate (log intensity, higher = more binding, comparable within an allelic series) in experiment [14]; 12.6 upbm affinity estimate (log intensity, higher = more binding, comparable within an allelic series) in experiment [15]; 12 upbm affinity estimate (log intensity, higher = more binding, comparable within an allelic series) in [16]; 12.6 upbm affinity estimate (log intensity, higher = more binding, comparable within an allelic series) in experiment [9]. The binding signal was 11.7 upbm affinity estimate (log intensity, higher = more binding, comparable within an allelic series) in [17] and 11.1 upbm affinity estimate (log intensity, higher = more binding, comparable within an allelic series) in experiment [18].

For the sequence CCCTACGG, the binding signal is 9.6 upbm affinity estimate (log intensity, higher = more binding, comparable within an allelic series) in experiment [13]; 8.36 upbm affinity estimate (log intensity, higher = more binding, comparable within an allelic series) in experiment [2]; 8.13 upbm affinity estimate (log intensity, higher = more binding, comparable within an allelic series) in [4]; 9.67 upbm affinity estimate (log intensity, higher = more binding, comparable within an allelic series) in experiment [15]; 9.62 upbm affinity estimate (log intensity, higher = more binding, comparable within an allelic series) in experiment [18].

As to ACTAATTG, the binding signal was 12.9 upbm affinity estimate (log intensity, higher = more binding, comparable within an allelic series) in experiment [2]; 11.5 upbm affinity estimate (log intensity, higher = more binding, comparable within an allelic series) in experiment [3]; 11.9 upbm affinity estimate (log intensity, higher = more binding, comparable within an allelic series) in experiment [4]; 12.1 upbm affinity estimate (log intensity, higher = more binding, comparable within an allelic series) in experiment [5]; 12 upbm affinity estimate (log intensity, higher = more binding, comparable within an allelic series) in experiment [6]; 10.3 upbm affinity estimate (log intensity, higher = more binding, comparable within an allelic series) in experiment [7]. Moreover, the binding signal in experiment [8] is 10.7 upbm affinity estimate (log intensity, higher = more binding, comparable within an allelic series); in [9] it was 13.3 upbm affinity estimate (log intensity, higher = more binding, comparable within an allelic series); in experiment [10] it was 10.8 upbm affinity estimate (log intensity, higher = more binding, comparable within an allelic series); in experiment [11], 10.8 upbm affinity estimate (log intensity, higher = more binding, comparable within an allelic series); in experiment [12], 12.4 upbm affinity estimate (log intensity, higher = more binding, comparable within an allelic series).
